Experiment [1] addresses Cellular tumor antigen p53 (Homo sapiens) (UniProt P04637). Briefly: Primary qHTS for small molecule compounds that upregulate eGFP-tagged delta133p53alpha (in N-terminal) cells. (AID 2060322). Also: nearly all actives have a fitted effect of over 75% in size. Also: potency is read from the fitted curve at half-maximal effect.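 As to activation: cells pre-induced with doxycycline then dosed without doxycycline; series mostly up to about 56 µM; 0% = DMSO vehicle and 100% = reference activator.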 The following applies: NCI-H358 eGFP-delta133p53alpha fluorescence, 24 h; activation: stronger effect = higher value. The method, boiled down: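 NCI-H358 cells pre-induced 24 h with 10 ng/ml doxycycline for eGFP-delta133p53alpha, plated dox-free and exposed 24 h at 37C to titrated compounds. Fixed, Hoechst-stained; gated GFP peak intensity by laser scanning cytometry, normalized to DMSO (0%) and 57.5 uM 5-azacytidine (100%).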
Background: Quantitative high-throughput screening tests each substance at several concentrations.

In experiment [2] the target is Aldehyde dehydrogenase, mitochondrial (Homo sapiens) (UniProt P05091). The experiment is described as follows: qHTS for Inhibitors of the Aldehyde Dehydrogenase Family (ALDH2) Primary screen (AID 2061308).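 Also: plate controls were vehicle for no effect and reference inhibitor for full effect; nearly all actives have a fitted effect of over 55% in size.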
The target in experiment [3] is Retinaldehyde dehydrogenase 3 (Homo sapiens) (UniProt P47895). The experiment is described as follows: qHTS for Inhibitors of the Aldehyde Dehydrogenase Family (ALDH1A3) Primary screen (AID 2061315).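 Also: plate controls were DMSO vehicle for no effect and reference inhibitor for full effect.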

From PubChem BioAssay (NCATS) come the findings set out here.

Results filed as inconclusive are left out. A number with no mark means an inactive call. The source made the active and inactive calls. Calls follow the shape of the dose curve; as a rule, active = well fitted curve in the direction sought with a large enough effect; inconclusive = small, poorly fitted or top-dose-only effect, or another doubt; inactive = no such curve, though single readings can be large; an effect the other way counts as inactive or inconclusive.

Cellular tumor antigen p53 (Homo sapiens), sequence (P04637 whole entry, looked up): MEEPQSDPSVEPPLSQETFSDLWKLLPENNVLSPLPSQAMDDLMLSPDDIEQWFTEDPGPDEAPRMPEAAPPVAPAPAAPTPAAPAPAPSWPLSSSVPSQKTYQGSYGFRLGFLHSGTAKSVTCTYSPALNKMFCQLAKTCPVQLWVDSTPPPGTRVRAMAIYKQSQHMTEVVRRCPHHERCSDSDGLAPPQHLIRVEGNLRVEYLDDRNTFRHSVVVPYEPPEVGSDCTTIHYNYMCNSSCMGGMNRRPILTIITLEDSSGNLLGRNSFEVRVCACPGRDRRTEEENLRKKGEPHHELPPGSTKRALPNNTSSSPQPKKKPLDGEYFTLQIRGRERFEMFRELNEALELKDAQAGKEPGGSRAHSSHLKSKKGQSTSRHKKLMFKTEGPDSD

Consider `Cc1cc(N2CCN(C(=O)Oc3ccc(-c4ccccc4)cn3)CC2)c2ccccc2n1`, for which the activation in experiment [1] is -10.3%. Besides, the Potency entry in experiment [2] and in experiment [3] was “inactive” throughout.

As to `COc1cc(COC2OC(CO)C(O)C(O)C2O)cc(OC)c1O` (stereo not drawn), the activation in experiment [1] was -6.87%. In addition, the Potency entry in experiment [2] and in experiment [3] was “inactive” each time.

For `C[C@@H]1C(=O)O[C@H]2CC34[C@H]5C[C@@H](C(C)(C)C)C36[C@@H](OC(=O)[C@@H]6O)O[C@@]4(C(=O)O5)[C@]21O` (stereo partly drawn), the activation in experiment [1] was 19.1%. Also, the Potency result in experiment [2] and in experiment [3] was “inactive” throughout.

On to `CC(C)(C)NS(=O)(=O)c1cncc(-c2cc(F)c3nc(N)nn3c2)c1`, for which, in experiment [1], the activation is 5.36%. Moreover, the Potency entry in experiment [2] and in experiment [3] was “inactive” each time.

`NCCCNc1ccc(Nc2nccc(Nc3cc(C4CC4)[nH]n3)n2)cc1`: in experiment [1], the Potency is 1.51 µM (active). For the same molecule, the Potency result in experiment [2] and in experiment [3] was “inactive” in each case.

On to `CC1=C2C[C@@]3(C)C(CCC[C@@H]3C)C(O)C2(O)OC1=O` (stereo partly drawn), for which the activation in experiment [1] is 0%. For the same molecule, the Potency result in experiment [2] and in experiment [3] was “inactive” in each case.

For `C[C@@H]1O[C@@H](O[C@H]2[C@H](O[C@H]3[C@H](O[C@H]4CC[C@@]5(C)C(CC[C@]6(C)C5CC=C5[C@@H]7CC(C)(C)C[C@@H](O)[C@]7(C)CC[C@]56C)[C@@]4(C)CO)O[C@H](C(=O)O)[C@@H](O)[C@@H]3O)O[C@H](C(=O)O)[C@H](O)[C@@H]2O)[C@H](O)[C@H](O)[C@H]1O` (stereo partly drawn), the activation in experiment [1] was 6.87%. Moreover, the Potency entry in experiment [2] and in experiment [3] was “inactive” throughout.

In the case of `COC(=O)C1C(c2ccc(O)cc2)C(C(=O)OC)C1c1ccc(O)cc1` (stereo not drawn), in experiment [1], the activation was -16.1%. Further, the Potency result in experiment [2] and in experiment [3] was “inactive” each time.

As for `CC(=O)O[C@@H]1C[C@@]2(C)C(CC[C@]3(C)C2CC=C2C4CC(C)(C)CC[C@]4(C(=O)O)CC[C@]23C)C(C)(C)[C@H]1O` (stereo partly drawn), the activation in experiment [1] was 13.4%. Further, the Potency result in experiment [2] and in experiment [3] was “inactive” each time.

Take `COC1=CC(=O)C=C(C)C12Oc1c(Cl)c(OC)cc(OC)c1C2=O` (stereo not drawn): in experiment [1], the activation was 1.53%. Further, the Potency entry in experiment [2] and in experiment [3] was “inactive” throughout.

On to `CC(C)(C)NC(=O)[C@H]1CC[C@H]2[C@@H]3CC[C@H]4NC(=O)CC[C@]4(C)[C@H]3CC[C@]12C`, for which the activation in experiment [1] was 21.7%. Also, the Potency result in experiment [2] and in experiment [3] was “inactive” in each case.

On to `Cc1cc(C(C)Nc2ccccc2C(=O)O)c2nc(N3CCOCC3)cc(=O)n2c1` (stereo not drawn), for which the activation in experiment [1] was 14.3%. The Potency entry in experiment [2] and in experiment [3] was “inactive” throughout.

Take `CC[C@H](C)/C=C(C)/C=C/C1=CC2=CC(=O)[C@]3(C)OC(=O)[C@@H](C(C)=O)[C@@H]3C2=CO1`: the Potency in experiment [1] was 18.6 µM (active). The Potency result in experiment [2] and in experiment [3] was “inactive” in each case.

Turning to `CCOC(=O)c1cc(C#N)c(N2CCC(C(=O)NS(=O)(=O)Cc3ccccc3)CC2)nc1C`, in experiment [1], the activation is 5.67%. The Potency result in experiment [2] and in experiment [3] was “inactive” each time.

Consider `CC1(O)CC(O)C2C(C(=O)O)=COC(OC3OC(CO)C(O)C(O)C3OC(=O)/C=C/c3ccc(O)cc3)C21` (stereo not drawn), for which the activation in experiment [1] is -15.3%. Moreover, the Potency result in experiment [2] and in experiment [3] was “inactive” each time.

With `C=C1CC[C@@H](O)[C@]2(C)C[C@H]3OC(=O)C(=C)[C@H]3CC12` (stereo partly drawn), in experiment [1], the Potency is 21.3 µM (active). The Potency entry in experiment [2] and in experiment [3] was “inactive” each time.

In the case of `C[C@@H]1C[C@@H](O)[C@@]2(CO)C(CO)=CCC[C@@H]2[C@@]12C[C@@H](c1ccoc1)OC2=O`, in experiment [1], the activation was 21.4%. Moreover, the Potency result in experiment [2] and in experiment [3] was “inactive” throughout.

Consider `CN(C)C/C=C/C(=O)Nc1cc2c(Nc3ccc(F)c(Cl)c3)ncnc2cc1OC1CCOC1` (stereo not drawn), for which, in experiment [1], the Potency was 7.57 µM (active). In addition, the Potency entry in experiment [2] and in experiment [3] was “inactive” each time.

`CN(C)C(=O)C(=O)c1cn(C)c2cc(Cl)c(C(=O)N3CCC(Cc4ccc(F)cc4)CC3)cc12`: the activation in experiment [1] is -10.7%. The Potency result in experiment [2] and in experiment [3] was “inactive” throughout.

As for `C=C1CCC2C(C)(C(=O)O)CCCC2(C)C1CC/C(C)=C\CO` (stereo not drawn), the activation in experiment [1] was 15.2%. Also, the Potency result in experiment [2] and in experiment [3] was “inactive” in each case.

Consider `C[C@@H]1O[C@@H](O[C@H]2[C@H](OC(=O)[C@]34CCC(C)(C)C[C@H]3C3=CCC5[C@@]6(C)C[C@@H](O)[C@@H](O)[C@@](C)(CO)C6[C@H](O)C[C@@]5(C)[C@]3(C)CC4)OC[C@H](O)[C@@H]2O)[C@H](O)[C@H](O)[C@H]1O[C@@H]1OC[C@@H](O)[C@H](O[C@H]2O[C@H](C)[C@@H](O)[C@H](O)[C@@H]2O)[C@H]1O` (stereo partly drawn), for which, in experiment [1], the activation was -2.68%. Further, the Potency entry in experiment [2] and in experiment [3] was “inactive” each time.

For `CC(=O)OC1CC2(C)C(CCC(C)C23Cc2c(O)cc(CO)c(C=O)c2O3)C(C)(C)C1O` (stereo not drawn), the activation in experiment [1] was 23.7%. Besides, the Potency entry in experiment [2] and in experiment [3] was “inactive” each time.

On to `C[C@]12CCC[C@](C)(C(=O)O)C1CCC13CC(CO)C(CCC12)C3` (stereo partly drawn), for which the activation in experiment [1] is -19.1%. Further, the Potency result in experiment [2] and in experiment [3] was “inactive” in each case.

Take `COC(=O)C1(O)C(OC(C)=O)CCC2C3(CC(c4ccoc4)OC3=O)C(C)=CCC21C(=O)OC` (stereo not drawn): the activation in experiment [1] was 9.82%. The Potency result in experiment [2] and in experiment [3] was “inactive” in each case.

In the case of `CC(C)(O)c1ccc2c(c1)C(O)C[C@H]1[C@](C)(C(=O)O)CCC[C@]21C` (stereo partly drawn), the activation in experiment [1] is 3.57%. For the same molecule, the Potency result in experiment [2] and in experiment [3] was “inactive” each time.

`CCC/C=C/C(=O)O[C@H]1CC(C)(C)CC2[C@]13[C@H](O)O[C@@]21CCC2[C@@]4(C)CC[C@H](O[C@@H]5O[C@H](C(=O)O)[C@@H](O)[C@H](O[C@@H]6O[C@H](CO)[C@H](O)[C@H](O)[C@H]6O[C@@H]6O[C@@H](C)[C@H](O)[C@@H](O)[C@H]6O[C@@H]6OC[C@](O)(CO)[C@H]6O)[C@H]5O[C@@H]5O[C@H](CO)[C@H](O)[C@H](O)[C@H]5O)C(C)(C)C4CC[C@@]2(C)[C@]1(C)C[C@H]3OC(C)=O` (stereo partly drawn): in experiment [1], the activation is -4.58%. In addition, the figures for the activity change, negative = inhibition in experiment [2] and in experiment [3] were 3.01% [at 11.2 µM] and 13.9% [at 11.2 µM], respectively.
